Calls of active or inactive are those of the source. Rule for the calls: active = hit-call score of the fitted dose curve at least 0.9, where 1 is the maximum; inconclusive = response in the unintended direction; inactive = score below 0.9.

The test system of the assay is IYD (gene 389434). Kind of assay: CCTE_GLTED_hIYD: CCTE's human Iodotyrosine Deiodinase (xIYD) Inhibition Assay, Great Lakes Toxicology and Ecology Division (GLTED) Lab (AID 2284317). Here is the method:
CCTE_GLTED_hIYD is a cell-free, single-readout assay that uses human iodotyrosine deiodinase (hIYD) enzyme produced with baculovirus-insect cell system. The assay is based on iodide release measured by the Sandell-Kolthoff method and is run in 96-well plate format with assay plates run in triplicate (n=3) with measurements taken at 3 hours after chemical dosing. Platewise-normalization was used based on positive control (3-Nitro-L-tyrosine, MNT) and negative/solvent controls (DMSO, NaOH).CCTE_GLTED_hIYD is the assay component measured from the CCTE_GLTED_hIYD assay. It measures substrate involved in regulation of catalytic activity using spectrophotometry. The assay measures the deiodination activity of human IYD on the substrate monoiodotyrosine (MIT). After 3h incubation of substrate, enzyme, and test chemical, the components are applied to a 96-well Dowex column. Free iodide is not retained by the column and is separated from interfering assay components. The free iodide is measured by the Sandell-Kolthoff reaction in which the rate of reduction of cerium (Ce+4 to Ce+3) by arsenic (As+3 to As+5) is increased by the presence of iodide. This is observed as the loss of yellow color in the reaction and the quantified by the change in absorbance at 420 nm. The change in reaction rate is proportional to the amount of iodide present.Data from the assay component CCTE_GLTED_hIYD was analyzed at the assay endpoint CCTE_GLTED_hIYD in the positive analysis fitting direction relative to DMSO as the negative control and baseline of activity. Using a type of enzyme reporter, loss-of-signal activity can be used to understand iodotyrosine deiodinase activity. To generalize the intended target to other relatable targets, this assay endpoint is annotated to the 'dehalogenase' intended target family, where the subfamily is 'iodotyrosine deiodinase'.
Human thyroxine binding globulin (TBG) assay, developed at Great Lakes Toxicology and Ecology Division (GLTED) within the EPA's Center for Computational Toxicology and Exposure (CCTE), is designed to test the chemicals' ability to displace T4 from the TBG protein. The method used was largely based on Montano et al. (2012). This work describes the utilization of ANSA fluorescence when bound to the protein to approximate binding affinity of chemicals through a reduction of fluorescence when ANSA is displaced. This assay was conducted in 96-well plates with an incubation at 4C for 2 hours in a final volume of 200 uL. Final assay conditions included 0.0625 uM TBG, 0.6 uM ANSA, and 0.5% DMSO in 0.1 M phosphate buffer, pH=7.5.
For the molecule `CC(C)(c1ccccc1)c1ccc(O)c(C(C)(C)c2ccccc2)c1`, the half-maximal activity concentration (AC50) was 29.2 µM (active). As for `CC(C)(c1ccc(OCC2CO2)cc1)c1ccc(OCC2CO2)cc1` (configuration not stated), the result was inactive. With `CCC[CH2][Sn]([CH2]CCC)([CH2]CCC)[O]C(=O)c1ccccc1`, the outcome was inactive. In the case of `O=C(O)C(F)(F)C(F)(F)C(F)(F)C(F)(F)C(F)(F)C(F)(F)C(F)(F)C(F)(F)C(F)(F)C(F)(F)F`, the AC50 was 51.3 µM (active). With `COP(=O)(OC)O/C(=C\Cl)c1cc(Cl)c(Cl)cc1Cl`, the call was inactive. Consider `O=C1C(Cl)=C(Cl)C(=O)c2ccccc21`, for which the AC50 is 55 µM (active).

Consider `C=CC#N`, for which the call was inactive. Still for that read-out and setting: next, `C=CC(=O)OCCCCCC(C)C`: “inactive”. For the molecule `CCCCCCCCc1ccc(O)cc1`, the AC50 was 35.7 µM (active). Still for that read-out and setting: next, `CC(C)(C)CC(C)(C)c1ccc(O)cc1`: 66.8 µM (active). The same measure, in the same setting: in the case of `CCC(C)(C)c1ccc(O)c(C(C)(C)CC)c1` it was 37 µM (active); in that of `O=C1C2(Cl)C3(Cl)C4(Cl)C(Cl)(Cl)C5(Cl)C3(Cl)C1(Cl)C5(Cl)C24Cl` (configuration not stated), 40.1 µM (active).

The values are drawn from PubChem BioAssay (EPA / NIEHS).
